TLR9-MyD88 inh: inhibitors of TLR9-MyD88 association in cells, primary screen, cell-based, CHO, BLA complementation, fluorescence; AID 504734, 2011; CCF4 FRET ratio; 340,000 compounds, 0.21% hits; inhibition, % at 4.98 µM;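 active = inhibition above the mean over all tested compounds plus 3 SD, cut at about 21% in these data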
NOD2 RIPK2 PPI: NOD2-RIPK2 binding disruptors in cells, primary screen, fluorescence, CHO cells, BLA complementation | Receptor-interacting serine/threonine-protein kinase 2 (Homo sapiens), O43353 | CCF4 ratio | inhibition, % at 4.98 µM | 360,000 compounds, 0.38% hits | AID 624267, 2012; in the data active = inhibition above about 21%
TLR4 MyD88 comp: inhibitors of TLR4-MyD88 association in cells, primary screen, cell-based, HeLa CL3-4, BLA complementation, FRET ratio; Toll-like receptor 4 (Homo sapiens) + Myeloid differentiation primary response protein …; inhibition, % at 8.4 µM; 200,000 compounds, 0.18% hits; HeLa CL3-4 TLR4/MyD88 BLA complementation; in the data active = inhibition above about 25%
PRMT1 inh: PRMT1 methyltransferase inhibitors, primary screen, biochemical, fluorescence polarization | Protein arginine N-methyltransferase 1 (Homo sapiens), Q99873 | recombinant PRMT1, activity-based probe fluorescence polarization | inhibition, % at 2.79 µM | 370,000 compounds, 1.3% hits | AID 652257, 2013;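 active = inhibition above about 21% made by adding two undisclosed values, limit read from the data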
ABHD5 PLIN5 PPI: ABHD5-PLIN5 interaction inhibitors, primary screen, cell lysate, split luciferase complementation, luminescence; 360,000 compounds, 0.78% hits; inhibition, % at 4 µM; Perilipin-5 (Homo sapiens) + 1-acylglycerol-3-phosphate O-acyltransferase ABHD5 (Homo …; Split G. princeps luciferase complementation, 4 h;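 active = inhibition above the mean inhibition across every tested compound plus 3 SD, cut at about 22% in these data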
rCAG binder: binders of r(CAG) RNA repeats, primary screen, biochemical, fluorescence | r(CAG) RNA repeat, TO-PRO-1 dye displacement fluorescence | inhibition, % at 3 µM | 370,000 compounds, 1.3% hits;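 active = inhibition above the plate cutoff, the mean of all test compounds on that plate plus 3 SD, cut at about 35% in these data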;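 also: higher means more dye released from RNA so lower well fluorescence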
rCAG binder conf: small molecules binding CAG repeat RNA – biochemical, fluorescence, confirmation. shares compounds with rCAG binder. inhibition, % at 3 µM. 4,300 compounds, 70% hits. AID 652065, 2013. r(CAG) RNA repeat, TO-PRO-1 dye displacement fluorescence;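 active = inhibition above a per-plate cutoff, the mean inhibition of sample wells plus 3 SD, cut at about 35% in these data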;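 also: loss of TO-PRO-1 fluorescence as compound displaces dye from 1x1 AA loop RNA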
DNA CAG counter: displacement of TO-PRO-1 from CAG DNA duplex, counter-screen for rCAG RNA repeat binder project, biochemical, fluorescence, TO-PRO-1 dye, d(CAG) DNA oligo; shares compounds with rCAG binder; d(CAG) DNA oligo TO-PRO-1 dye displacement; AID 652068, 2013; inhibition, % at 3 µM; 4,300 compounds, 94% hits;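 active = inhibition above its plate's cutoff, the mean test-well inhibition plus 3 SD, cut at about 4.8% in these data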;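 also: hits displace the dye from DNA and so lower well fluorescence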
dCAG dye DR: inhibitors of DNA CAG/GTC TO-PRO-1 complex, dose response, counter-screen for rCAG RNA repeat binder project, biochemical, fluorescence, TO-PRO-1 dye; shares compounds with rCAG binder; DNA CAG/GTC duplex TO-PRO-1 dye displacement fluorescence; IC50, µM; 250 compounds, 20% hits; in the data active = IC50 below about 10 µM
A number is an active result; n = inactive; x = not tested or not shown. This is a sample that favours compounds with a hit; in the whole collection about 3.3% have one here.

SMILES	TLR9-MyD88 inh	NOD2 RIPK2 PPI	TLR4 MyD88 comp	PRMT1 inh	ABHD5 PLIN5 PPI	rCAG binder	rCAG binder conf	DNA CAG counter	others
O=C1/C(=C\c2ccccn2)SC(=S)N1c1ccc(S(=O)(=O)Nc2nccs2)cc1	n	n	x	n	n	65	83	52
COc1ccccc1-n1c(SCC(=O)Nc2cccc3ccccc23)nc(O)cc1=O	n	n	n	n	n	48	n	9.0
O=C(Cn1cc(Cl)c([N+](=O)[O-])n1)NCCC1=CCCCC1	n	n	x	n	n	n	x	x
O=C(NC(=S)Nc1ccc(Cl)c(C(=O)O)c1)c1ccc(OCc2ccccc2)cc1	n	n	x	n	n	68	62	25
COc1ccc(/C=C2/SC(=S)N(c3ccc(S(=O)(=O)Nc4nccs4)cc3)C2=O)cc1	n	n	x	n	n	73	77	44
COc1cc(NS(=O)(=O)c2ccc(NC(=O)c3ccc(C)o3)cc2)nc(OC)n1	n	n	n	n	n	n	x	x
C=CCOc1ccc(/C=C2\SC(=S)N(NS(=O)(=O)c3ccccc3)C2=O)cc1	n	n	x	n	n	88	79	46
C/C(=N\NC(=O)c1cc(O)ccc1O)c1cccc(NC(=O)c2ccc(Cl)cc2)c1	n	n	x	n	n	37	n	8.3
Cc1ccc(-c2nc3ccc(Cl)cn3c2Cc2cccc(Cl)c2)cc1	x	n	x	n	n	59	42	10
Cc1ccc2nc(N(CCCN(C)C)C(=O)c3ccc(S(=O)(=O)N4CCc5ccccc5C4)cc3)sc2c1	n	n	x	n	n	n	x	x
COCCNc1nc(Nc2ccc(C(=O)OC)cc2)c2sccc2n1	x	n	x	n	n	n	x	x
CCOC(=O)C1=C(c2ccccc2)N=c2s/c(=C\c3ccco3)c(=O)n2C1c1cccs1 (centres undefined)	n	n	n	23.2	n	43.7	n	19.7
CCCC(=O)Nc1nnc([C@H]2C[C@H](O)[C@@H](CO)O2)s1	x	n	x	n	n	n	x	x
Cn1c(SCC(=O)Nc2nccs2)nnc1-c1ccc(S(=O)(=O)N2CCCC2)cc1	n	n	n	n	n	n	x	x
CCOC(=O)c1c(NC(=O)/C=C/C(=O)O)sc(C)c1-c1ccc(Cl)cc1	n	n	n	n	n	46	46	11
Cc1c(O)nc(SCC(=O)Nc2ccc3c4c(cccc24)CC3)n(-c2ccc(F)cc2)c1=O	n	n	n	24.6	n	45.5	n	8.3
O=C(O)c1ccn2c(C(=O)c3ccc(Cl)cc3)c(-c3ccccc3)cc2c1	n	n	x	n	n	68	64	23	dCAG dye DR=n
CCCCOc1cccc(C(=O)NC(=S)Nc2ccc(Cl)c(C(=O)O)c2)c1	n	n	n	n	n	44	49	9.4	dCAG dye DR=n
COc1ccc(S(=O)(=O)Nc2ccccc2)cc1	n	n	x	n	n	n	x	x
COC(=O)[C@]12C[C@H](CC(=O)N3CCCCC3)C(=O)N(Cc3ccc(Cl)cc3Cl)C1=C[C@H](C(C)C)O[C@@H]2C1CC1	x	x	x	n	x	n	x	x
CC(=O)Nc1ccc(S(=O)(=O)N[C@@H](C)C(=O)OCc2cc([N+](=O)[O-])cc3c2OCOC3)cc1	n	n	x	n	n	n	x	x
CCOc1cccc(/C=C(/C#N)c2nc3ccccc3[nH]2)c1OCC(=O)O	n	n	x	n	n	n	x	x
